The structures appear in SMILES notation. Hit rate of the full screen: of about 50,000 compounds, about 800 (1.6%) showed an effect of 50% or more. This excerpt belongs to a sample that is enriched for strong results.

Chain of Bcl-2-like protein 10 (Homo sapiens) (Q9HD36 whole entry, looked up): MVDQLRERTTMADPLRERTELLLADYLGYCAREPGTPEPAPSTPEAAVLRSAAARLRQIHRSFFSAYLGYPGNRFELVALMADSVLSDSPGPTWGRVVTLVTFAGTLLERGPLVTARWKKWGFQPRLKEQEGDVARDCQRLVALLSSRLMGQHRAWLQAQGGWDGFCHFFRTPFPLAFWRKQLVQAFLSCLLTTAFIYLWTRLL

This assay concerns the target Bcl-2-like protein 10 (Homo sapiens) (UniProt Q9HD36). The assay can be described thus: TR3 peptide-Bcl-B binding displacers, biochemical primary FP assay, phenotype converters (AID 1240).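 Also: 0% = Bcl-B with tracer peptide and DMSO and 100% = tracer peptide lacking Bcl-B.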 The note with it: GST-Bcl-B / FITC-TR3 peptide fluorescence polarization; stronger effect = higher value; compound at 3.75 mg/L.
As for `Cc1ccccc1N1C(=O)c2cccc3c(N4CCCCC4)ccc(c23)C1=O`, the displacement worked out at 15.9%.
Consider `O=C(Nc1ccc(OC(F)(F)F)cc1)c1cccc([N+](=O)[O-])c1`, for which the displacement came out at -1.6%.
In the case of `O=C(Nc1ccc2nn(-c3ccc(Cl)cc3)nc2c1)c1ccccn1`, the displacement turned out to be 91%.
Under `Cc1c(Cl)cccc1-c1ccc(/C=N/N=C2\NC(=O)CS2)o1` stands 133%; under `O=C(CSc1nnc(-c2ccncc2)n1-c1ccccc1)c1ccc(F)cc1`, -2.7%.
For the compound `COc1cc2nc(-c3ccc([N+](=O)[O-])cc3)oc(=O)c2cc1OC`, the displacement turned out to be 78%.
Under `O=C(O)CCCCCN1C(=O)C(=O)/C(=C(/O)c2ccccc2)C1c1cccc(F)c1` (stereo not drawn) stands -11.9%.
For the compound `COc1cc(C=C2C(=O)NC(=O)NC2=O)ccc1OCc1c(C)no[n+]1[O-]`, the displacement turned out to be -3.9%.
The same measure for `COc1ccc(N/C(C)=C/C(=O)c2ccc(Cl)cc2)c(OC)c1`: 0.8%.
Consider `CN(C)CCCNC(=O)/C=C/c1ccc(C(C)(C)C)cc1`, for which the displacement came out at 6.4%.
For the compound `O=C1NC(=S)N(c2ccc(Cl)cc2)C(=O)C1=Cc1ccsc1`, the displacement is 8.3%.
The same measure for `CCn1nnnc1-c1ccc(OC)c(S(=O)(=O)Nc2ccc(F)cc2)c1`: 6.1%; for `COc1ccc(Cc2noc(-c3ccccc3C)n2)cc1`: -6.7%; for `Cc1ccccc1NC(=O)c1c(NC(=O)c2ccccc2C)sc2c1CCCCC2`: 13%.
The same measure for `Cc1ccc(-c2nc3ccccc3[nH]2)s1`: 0.7%; for `CCOC(=O)C1=C(C)NC(=O)/C1=C\c1cccs1`: 108%; for `COc1ccc(-c2cc(C(=O)OC(C)C)c3cc(Br)ccc3n2)cc1`: -3.9%.
In the case of `COc1cc(/C=C2/C(=O)NC(=O)N(c3ccccc3)C2=O)ccc1OCC(=O)O`, the displacement is 6.2%.
Take `CCOC(=O)C1=C(C)NC(C)=C(C(=O)OCC)C1c1ccc(F)cc1`: the displacement was 0%.
In the case of `CC1(C)CC(=O)c2cnc(NC(=O)Cc3ccc(Cl)cc3)nc2C1`, the displacement worked out at -0.2%.
On to `O=c1[nH]c(=O)n(-c2cccc(Br)c2)c(O)c1/C=C1\C=Nc2ccccc21`, for which the displacement worked out at 33.4%.
Under `N#Cc1c(-c2ccccc2)cc(-c2ccc(Br)cc2)nc1N` stands 8.8%; under `Cc1oc2c(CN3CCN(C)CC3)c(O)ccc2c(=O)c1-c1nc2ccccc2s1`, 11.7%.
The same measure for `O=C(NCC1CCCO1)c1ccc(F)c2ccccc12` (stereo not drawn): -13.5%.
For `CC1=Nc2ccccc2/C1=C\c1sc(=S)n(-c2ccccc2)c1O`, the displacement was determined as 104%.
Under `O=C1c2ccc(Oc3ccc4c(c3)C(=O)N(Cc3cccnc3)C4=O)cc2C(=O)N1Cc1cccnc1` stands -7%; under `COc1cc(/C=C(\C#N)c2nc3ccccc3[nH]2)ccc1OCC(=O)O`, 43.5%.
In the case of `CN1C(=O)/C(=C\c2cn(Cc3ccccc3)c3ccccc23)SC1=S`, the displacement was 8.3%.
On to `COc1ccc(/C=C2/SC(=O)N(CNc3ccc(Br)cc3C)C2=O)cc1`, for which the displacement worked out at 4.5%.
Take `CC(C)N1C(=O)c2cccc3c(N4CCCCC4)ccc(c23)C1=O`: the displacement is 9.8%.
With `CCOc1ccc(-c2cc(OCC)c3c(C)oc(C)c3c(=[O+]CC)c2)cc1`, the displacement was 2.4%.
The same measure for `Nc1sc(=S)nc2sc3c(c12)CCN(Cc1ccccc1)C3`: 74%; for `Cc1ccc(Cl)cc1NC(=O)C(=O)NCc1ccco1`: -13.4%.
Regarding `CC(C)C1=NN2C(=N)/C(=C/c3ccc(-c4ccc([N+](=O)[O-])cc4)o3)C(=O)N=C2S1`, the displacement came to 111%.
Regarding `CCOc1ccc(N(CC(=O)N2CCOCC2)S(=O)(=O)c2ccc(SC)cc2)cc1`, the displacement came to -1.3%.
Consider `O=C1NC(=O)N(c2ccccc2)C(=O)/C1=C/c1ccc(N2CCCC2)cc1`, for which the displacement was -30.2%.
On to `COc1cc(C=C2C(=O)NC(=O)NC2=O)ccc1OCCSc1ccc(C)cc1`, for which the displacement worked out at 64.1%.
Consider `COc1ccccc1C(=O)Nc1ccc2oc(-c3ccncc3)nc2c1`, for which the displacement came out at 135%.
Turning to `Cc1nc([N+](=O)[O-])cn1-c1cccc(O)c1`, the displacement was 3%.
Consider `Cc1ccc(-c2nnc3s/c(=C\c4ccccc4Cl)c(=O)n23)cc1`, for which the displacement is 30.3%.
The same measure for `CN(C)c1ccc(/C=C/C(=O)c2ccc3c(c2)OCCO3)cc1`: -18.8%; for `O=C1NC(=O)C(=Cc2ccc(OC(=O)c3cccc([N+](=O)[O-])c3)cc2)C(=O)N1`: 1.8%; for `O=C1c2ccccc2NC(c2ccc(-c3ccccc3[N+](=O)[O-])o2)N1c1ccccc1` (stereo not drawn): 16.8%.
Regarding `COc1ccc(N2Cc3ccc(C(=O)NN)cc3C2)cc1`, the displacement was -29.2%.
Take `COc1ccc(-n2nc3cc(C)c(NC(=O)c4cc5ccccc5o4)cc3n2)cc1`: the displacement is 2.4%.
Regarding `CN(C)CCCNC(=O)c1ccc2sc3cc(=O)c(N)cc-3nc2c1`, the displacement was 44.6%.
The same measure for `COC(=O)C(NS(=O)(=O)c1ccccc1)C(C)C` (stereo not drawn): -12%.
The same measure for `COc1cc(Br)c(/C=c2/sc3nc4ccccc4n3c2=O)cc1OC`: 132%.
Take `CCn1c2c(c3cc(C4CCCCC4)ccc31)CCCC2O` (stereo not drawn): the displacement came to 2.5%.
The same measure for `FC(F)(F)c1cccc(NC(=S)NCc2ccc3c(c2)OCO3)c1`: -6.8%; for `N#CC(C#N)=Cc1ccc(-c2cc(Cl)ccc2Cl)o1`: 93.5%; for `COc1ccc(/C(N)=N/OC(=O)c2ccc(C)cc2)cc1`: -20.8%.
The same measure for `CC(NC(=O)c1cc2cc([N+](=O)[O-])ccc2oc1=O)c1ccccc1` (stereo not drawn): 12.2%; for `COc1ccc(-c2cc(-c3ccc(Br)cc3)nc(N)c2C#N)cc1`: 70.6%.
Under `CCOC(=O)c1c(C)n(C)c2c1cc(O)c1ccccc12` stands -0.3%; under `N#C/C(=C\c1ccc(-c2ccc3c(c2)COC3=O)o1)C(N)=O`, -10.4%; under `Cc1cc(C=C2C(=O)NC(=O)NC2=O)c(-c2ccccc2)n1-c1ccccc1`, 150%.
Consider `COc1ccc(OC)c(C2NC(=S)NC(C)=C2C(=O)OCCc2ccccc2)c1` (stereo not drawn), for which the displacement was 3.9%.
Take `COC(=O)C1=C(C)N(C)C(=O)/C1=C\c1ccc2c(c1)OCO2`: the displacement came to -0.7%.
In the case of `Cc1cc(OCC(O)CNC(C)C)cc(C)c1Cl` (stereo not drawn), the displacement was 3.1%.
On to `Cc1ccc(-c2nc3ccccc3o2)cc1NC(=O)COc1ccccc1[N+](=O)[O-]`, for which the displacement is -7.1%.
As for `COc1ccc(-c2cc(C(F)(F)F)n3nc(C(=O)NCc4ccco4)c(Cl)c3n2)cc1OC`, the displacement is -5.3%.
`COc1cccc(-c2csc(/C(C#N)=C/c3sccc3C)n2)c1`: the displacement is -8.9%.
For the compound `CC1(C)CC(NCC(=O)OC2CCCCC2)CC(C)(C)N1`, the displacement is 12.1%.
For the compound `CC(=O)Oc1cccc(/C=C2\C=C(c3ccc(C)cc3)OC2=O)c1`, the displacement is 7%.
Consider `COC(=O)c1c(C)oc2ccc(OCc3c(F)cccc3Cl)cc12`, for which the displacement was determined as 91%.
Under `CCOC(=O)C(C(=O)OCC)=C1Sc2ccccc2N1C` stands 13.4%; under `COc1ccccc1N1C(=O)c2cccc3c(N4CCN(C)CC4)ccc(c23)C1=O`, 157%; under `CCC(C)NC(=O)CN(c1ccccc1)S(=O)(=O)c1ccccc1[N+](=O)[O-]` (stereo not drawn), -8%.
Turning to `CCOC(=O)c1ccc(-c2ccc(/C=C3/C(=O)NN(c4cccc(Cl)c4)C3=O)o2)cc1`, the displacement came to -1.9%.
Regarding `O=[N+]([O-])c1ccc2oc(-c3ccccc3)nc2c1`, the displacement worked out at 5%.
The same measure for `Cc1cc(C)cc(CC2CC(=O)N(c3ccc(Br)cc3)C2=O)c1` (stereo not drawn): -8%.
For the compound `O=C(Nc1c(C(=O)N2CCOCC2)cnn1-c1ccccc1)c1cccs1`, the displacement was determined as 12.5%.
For the compound `O=C(NCC1CCCO1)c1ccc(S(=O)(=O)N2CCCCC2)cc1` (stereo not drawn), the displacement is -4.5%.
`COC(=O)C1=C(C)N=c2s/c(=C\c3ccccc3Cl)c(=O)n2C1c1cccs1` (stereo not drawn): the displacement was found to be 84.9%.
In the case of `COc1ccc(C(=O)NC(=S)NCc2ccco2)cc1`, the displacement turned out to be 9.4%.
Turning to `CC1=C(C(=O)OCC(F)(F)F)C(c2ccccc2)NC(=O)N1` (stereo not drawn), the displacement amounted to 7.2%.
In the case of `Cc1ccc(-c2nc3ccccc3o2)cc1NC(=O)c1cccc(Cl)c1`, the displacement was 17%.
Consider `Cc1cc(/C=C2/NC(=S)NC2=O)c(-c2ccccc2)n1-c1ccccc1`, for which the displacement came out at -14.7%.
With `Cn1c2ccccc2c2cc(C3Nc4ccccc4C(=O)N3Cc3ccco3)ccc21` (stereo not drawn), the displacement is 10.3%.
The same measure for `COc1ccc(C(=O)N2CCCc3ccccc32)cc1OC`: -3.3%; for `COc1ccc(C2C(C(=O)OC(C)C)=C(C)N=c3s/c(=C/c4c[nH]c5ccccc45)c(=O)n32)cc1` (stereo not drawn): 99.1%; for `CC(=O)Nc1ccc(Nc2nc3ccccc3nc2Nc2ccc(NC(C)=O)cc2)cc1`: -13.4%.
The same measure for `O=C(Nc1ccccc1)/C(=C\c1cccc(Br)c1)NC(=O)c1ccccc1`: 4.5%; for `COC(=O)C1=C(C(=O)OC)SC(=C2C(=S)C(C)(C)N(C(=O)c3cccc(C)c3)c3cc(OC)ccc32)S1`: -7.2%; for `O=C(NCCCNC(=O)c1cccc(F)c1)c1cccc(F)c1`: 3.2%.
Consider `Cc1cc(C)nc(NS(=O)(=O)c2ccc(NC(=S)NC(=O)c3ccc(Br)cc3)cc2)n1`, for which the displacement is 2.6%.
Turning to `CSc1ccc(S(=O)(=O)NCc2ccccc2C)cc1`, the displacement is 16.3%.
For the compound `O=C1c2ccccc2-n2c1cc(C=Nc1ccc(Cl)cc1)c2O`, the displacement was found to be 112%.
The same measure for `CCN(CC)Cc1c(O)ccc2c(-c3ccccc3)cc(=O)oc12`: -8.3%.
On to `COc1cccc(C(=O)Nc2ccc3oc(-c4ccc(F)cc4Cl)nc3c2)c1`, for which the displacement stood at 17.1%.
As for `CCOc1ccc(/C=C2/SC(=S)NC2=O)c(OCC)c1`, the displacement amounted to 114%.
On to `COc1c(Cl)cc(C(=O)Nc2c(C)cccc2C)cc1Cl`, for which the displacement stood at 6.7%.
Consider `O=C1C(=Cc2ccc(OCc3ccc(F)cc3)c(Br)c2)C(=O)c2ccccc21`, for which the displacement is 19.1%.
`N/C(=N/N=C/c1ccc2c(c1)OCO2)c1ccccn1`: the displacement is -7.7%.
Take `CC(=O)N1C(=S)NC(=O)/C1=C\c1cccnc1`: the displacement was determined as 93.4%.
Turning to `Cc1ccccc1N1C(=O)NC(=O)/C(=C/c2cn(CC(=O)Nc3ccccc3)c3ccccc23)C1=O`, the displacement came out at 53.6%.
With `CCOc1ccc(-c2cc(C(=O)NN)c3ccccc3n2)cc1`, the displacement is -18%.
Regarding `N#C/C(=C/c1ccc(-c2ccc3c(c2)C(=O)NC3=O)o1)C(N)=O`, the displacement was 140%.
Under `COc1ccc(/C=C2\N=C(c3ccccc3I)OC2=O)cc1` stands -2.3%; under `CCOc1ccc(C(=O)Nc2cccc3nsnc23)cc1Cl`, 30.9%.
The same measure for `COc1ccc(/C=C2\SC(=S)N(Cc3ccco3)C2=O)cc1OC`: 21.8%; for `CCc1ccccc1NC(=O)C(F)(Cl)C(F)(F)F` (stereo not drawn): -3.1%; for `CC(=O)n1cc(/C=C2\Sc3ccccc3C2=O)c(-c2ccccc2)n1`: 145%.
Regarding `CN(C)CCCNC(=O)c1ccc(N(C)S(=O)(=O)c2ccccc2)cc1`, the displacement was found to be -13.4%.
On to `COc1cc(C=C2C(=O)c3ccccc3C2=O)ccc1OCc1ccc(F)cc1`, for which the displacement worked out at 88.7%.
For the compound `CCOC(=O)C1=C(C)N=c2s/c(=C\c3ccccc3F)c(=O)n2C1c1ccc(OC)c(OC)c1` (stereo not drawn), the displacement amounted to 6.3%.
For `O=C(COC(=O)CN1C(=O)c2ccccc2C1=O)Nc1cccc2ccccc12`, the displacement was -8.1%.

For the origin of these results see PubChem BioAssay AID1240 (Sanford-Burnham Center for Chemical Genomics, 2008).
